Pf Dd2 inh: blocks growth of Plasmodium falciparum Dd2 parasites | P. falciparum Dd2 growth, SYBR Green, 72 h; stronger effect = lower value | activity change, % at 10 µM | 2.3% of 94,000 active | AID 1159554; in the data active means activity change below about -80%; inconclusive means no clear call, values can overlap the other calls
C diff HTS: blocks growth of Clostridium difficile | Clostridium difficile clinical isolate growth, OD600, 24 h; stronger effect = lower value | growth activity, negative = inhibition, % at 16 µg/mL (by protocol) | 0.25% of 86,000 active | AID 1259249;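 active means mean growth activity at or below -80% and every replicate also at or below -80%; inconclusive means mean at or below -80% but some replicate above -80%; inactive means mean growth activity above -80%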;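 further: 0% = DMSO wells and -100% = levofloxacin 16 µg/mL wells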
Numbers without * were called inactive; ? = inconclusive; / = not tested or not shown; ! = a repeat was not active. This is a sample that favours compounds with a hit; in the whole collection about 2.4% have one here.

SMILES	Pf Dd2 inh	C diff HTS
N#C[C@H]1[C@@H](c2ccc(C#Cc3ccccc3F)cc2)[C@@H](CO)N1C(=O)C1CCCCC1	-93*	-8
C[C@@H]1CCCCO[C@@H](CN(C)S(=O)(=O)c2ccc(Cl)cc2)[C@@H](C)CN([C@@H](C)CO)C(=O)c2cc(NC(=O)Nc3ccc(C(F)(F)F)cc3)ccc2O1	-83*	26
C/C=C/c1ccc(C2[C@@H]3CN(S(=O)(=O)c4ccc(C)cc4)C[C@H]2N3)cc1 (stereo not given in full)	-67	-15
CC(C)NC(=O)Nc1ccc2c(c1)C(=O)N(C)[C@H]1CC[C@H](CC(=O)Nc3ccccc3)O[C@H]1CO2	-98*	3
COc1ccccc1NC(=O)N(C)C[C@@H]1Oc2ncc(C#CC(C)C)cc2C(=O)N([C@@H](C)CO)C[C@H]1C	-82*	-3
COc1ccc2c3c(n(C)c2c1)[C@H](CO)N(CC1CC1)CC31CCN(C(=O)Nc2ccccc2)CC1	-65	3
O=C(O)C[C@H]1C=C[C@@H](NC(=O)Nc2ccccc2)[C@H](CO)O1	21	0
COc1ccc(NC(=O)Nc2ccc3c(c2)C(=O)N([C@H](C)CO)C[C@H](C)[C@@H](CN(C)Cc2ccc(Cl)c(Cl)c2)OCCCC[C@@H](C)O3)cc1	-1	0
CCCNC(=O)[C@@H]1[C@@H](CO)[C@@H]2Cn3c(ccc(-c4ccccc4F)c3=O)[C@H]1N2S(C)(=O)=O	-11	-4
C[C@@H]1CCCCO[C@H](CN(C)S(=O)(=O)c2ccc(Cl)cc2)[C@H](C)CN([C@@H](C)CO)C(=O)c2cc(NC(=O)CCC(F)(F)F)ccc2O1	-24	-2
COCC#Cc1ccc2c(c1)O[C@H](CN(C)C(=O)C1CC1)[C@@H](C)CN([C@@H](C)CO)S2(=O)=O	-7	/
C[C@@H]1CN([C@H](C)CO)C(=O)c2cccc(NC(=O)Nc3ccccc3)c2O[C@@H]1CN(C)Cc1ccc(C(=O)Nc2ccccc2N)cc1	-91*	1
OC[C@@H]1[C@@H](c2ccccc2)C2(CN(Cc3ccccc3F)C2)N1Cc1ccccc1F	-88*	39
CO[C@H]1CN(C)C(=O)c2ccc(NC(=O)c3ccc(-c4ccccc4)cc3)cc2OC[C@@H](C)NC[C@@H]1C	-92*	/
C[C@@H]1CN([C@@H](C)CO)C(=O)c2cccc(NC(=O)c3ccc(-c4nccs4)cc3)c2O[C@@H]1CN(C)Cc1ccc(C(=O)Nc2ccccc2N)cc1	-95*	3
Cc1ccc(S(=O)(=O)N(C)C[C@@H]2OCCCC[C@H](C)Oc3ccc(NS(=O)(=O)c4ccc(Cl)cc4)cc3C(=O)N([C@H](C)CO)C[C@@H]2C)cc1	-46	0
O=C(C[C@@H]1CC[C@@H]2[C@H](COC[C@@H](O)CN2C(=O)Nc2ccc(F)cc2)O1)NC1Cc2ccccc2C1	-9	/
COc1ccc2c3c([nH]c2c1)[C@@H](CO)N(S(=O)(=O)c1ccccc1)CC31CCN(C)CC1	-17	4
O=C(C[C@H]1CC[C@H](NS(=O)(=O)c2ccccc2)[C@H](CO)O1)N1CCc2ccccc2C1	2	-4
C[C@H]1CCCCO[C@H](CN(C)Cc2ccc3c(c2)OCO3)[C@@H](C)CN([C@@H](C)CO)C(=O)c2cc(NC(=O)Nc3ccccc3)ccc2O1	-75	11
Cc1ccc(S(=O)(=O)NCC[C@H]2CC[C@@H](NC(=O)Nc3ccccc3F)[C@H](CO)O2)cc1	-7	1
C[C@H]1CN([C@@H](C)CO)C(=O)Cc2cc(NC(=O)C3CC3)ccc2O[C@H]1CN(C)Cc1ccc(C(F)(F)F)cc1	-80*	8
O=C(c1cccc(F)c1)N1CC2(C1)[C@@H](c1ccccc1)[C@@H](CO)N2C(=O)C1CC1	35	-4
CCC(=O)Nc1ccc2c(c1)C(=O)N(C)C[C@H](OC)[C@@H](C)CN(CCc1ccccc1)[C@@H](C)CO2	-25	/
O=C(C[C@H]1CC[C@@H]2[C@H](COC[C@@H](O)CN2C(=O)Nc2ccc3c(c2)OCO3)O1)N1CCN(c2ccccc2)CC1	-88*	-5
SMILES	Pf Dd2 inh	C diff HTS
CC=Cc1ccc2n(c1=O)C[C@@H]1[C@@H](CO)[C@H](C(=O)NCC3CC3)N(C(C)=O)[C@H]21 (mixture of isomers)	19	-2
CO[C@@H]1CN(C)C(=O)c2ccc(NC(=O)Nc3cccc(F)c3)cc2OC[C@H](C)NC[C@@H]1C	7	/
COc1ccc2c3c(n(C)c2c1)[C@@H](CO)NCC31CCN(Cc2cc(-c3ccccc3)on2)CC1	-72	-18
COc1ccccc1-c1ccc2c(c1)O[C@H](CN(C)S(=O)(=O)c1ccc(C)cc1)[C@H](C)CN([C@H](C)CO)S2(=O)=O	-39	19
COc1ccc(NC(=O)Nc2cccc3c2O[C@H](CN(C)Cc2ccc(C(=O)Nc4ccccc4N)cc2)[C@H](C)CN([C@H](C)CO)C3=O)cc1	-93*	7
O=C(c1ccc2c(c1)OCO2)N1C[C@@H]2N[C@H](C1)C2c1ccc(-c2cncnc2)cc1 (stereo not given in full)	22	-7
CC=Cc1ccc2n(c1=O)C[C@H]1[C@H](CO)[C@@H](C(=O)N3CCc4ccccc4C3)N[C@@H]21 (mixture of isomers)	/	-1
COc1cccc(S(=O)(=O)N(C)C[C@H]2OCc3ccccc3-c3c(n(C)c4ccccc34)C(=O)N([C@@H](C)CO)C[C@H]2C)c1	-75	-10
O=C(C[C@H]1C[C@H]2c3cc(NC(=O)Cc4ccncc4)ccc3O[C@H]2[C@H](CO)O1)NCc1ccccc1	-89*	/
C[C@H](CO)N1C[C@H](C)[C@@H](CN(C)Cc2ccc(C(=O)Nc3ccccc3N)cc2)Oc2ccc(NC(=O)Nc3ccc(C(F)(F)F)cc3)cc2C1=O	-90*	/
C[C@H]1CCCCO[C@@H](CN(C)CC2CCCCC2)[C@@H](C)CN([C@@H](C)CO)C(=O)c2cc(NC(=O)Nc3ccc(C(F)(F)F)cc3)ccc2O1	-82*	-68
C[C@H](CO)N1C[C@H](C)[C@@H](CN(C)S(=O)(=O)c2ccc(F)cc2)Oc2cc(C3=CCCCC3)ccc2S1(=O)=O	-69	13
C[C@@H]1CN([C@H](C)CO)S(=O)(=O)c2ccc(C#Cc3ccccc3F)cc2O[C@H]1CN(C)C(=O)c1ccc2c(c1)OCO2	-81*!	-4
COc1ccc(CN(C)C[C@H]2Oc3c(NS(=O)(=O)c4ccc(OC)cc4)cccc3C(=O)N([C@H](C)CO)C[C@H]2C)cc1	1	-2
CCCN1[C@@H]2c3ccc(C4=CCCCC4)c(=O)n3C[C@@H]2[C@@H](CO)[C@@H]1C(=O)OC	5	3
C[C@@H]1CN([C@H](C)CO)C(=O)c2cccc(NC(=O)Nc3ccc4c(c3)OCO4)c2O[C@H]1CN(C)C(=O)Nc1cccc2ccccc12	12	-2
C[C@H]1CCCCO[C@@H](CN(C)C(=O)Nc2ccc(C(F)(F)F)cc2)[C@@H](C)CN([C@@H](C)CO)C(=O)c2cc(NS(=O)(=O)c3ccc(F)cc3)ccc2O1	-46	4
COCC#Cc1cnc2c(c1)C(=O)N([C@H](C)CO)C[C@@H](C)[C@@H](CN(C)C(=O)C1CCCCC1)O2	2	2

Source: PubChem BioAssay (Broad Institute)
